{
  "source": "ChEMBL document CHEMBL2218924",
  "about": "“A broad activity screen in support of a chemogenomic map for kinase signalling research and drug discovery” (Biochem J, 2013)",
  "data": [
    {"target": "T1, Rhodopsin kinase GRK7 (Homo sapiens) (UniProt Q8WTQ7)", "T1 sequence (whole entry)": "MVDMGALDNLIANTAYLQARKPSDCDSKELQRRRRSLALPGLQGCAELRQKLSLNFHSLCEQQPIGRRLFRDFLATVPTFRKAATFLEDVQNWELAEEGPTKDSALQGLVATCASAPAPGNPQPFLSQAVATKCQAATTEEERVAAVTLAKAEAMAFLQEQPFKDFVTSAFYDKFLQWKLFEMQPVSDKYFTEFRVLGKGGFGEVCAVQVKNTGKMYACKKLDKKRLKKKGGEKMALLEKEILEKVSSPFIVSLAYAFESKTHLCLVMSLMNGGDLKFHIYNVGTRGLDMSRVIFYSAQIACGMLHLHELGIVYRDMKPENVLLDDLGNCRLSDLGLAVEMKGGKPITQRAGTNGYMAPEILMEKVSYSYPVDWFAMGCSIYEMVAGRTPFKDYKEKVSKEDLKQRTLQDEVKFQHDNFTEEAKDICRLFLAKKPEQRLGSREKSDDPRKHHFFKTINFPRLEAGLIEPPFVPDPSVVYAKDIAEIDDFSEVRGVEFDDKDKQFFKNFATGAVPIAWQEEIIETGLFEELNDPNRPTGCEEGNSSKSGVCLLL", "conditions": "at 10 µM", "units": {"residual activity": "%"}, "values": [
      {"smiles": "COc1ccc2c(c1)c(C1=C(c3c[nH]c4ccccc34)C(=O)NC1=O)cn2CCCN(C)C", "residual activity": 44},
      {"smiles": "COc1cc2nccc(Oc3ccc(NC(=S)NC(=O)c4ccccc4C)cc3)c2cc1OC", "residual activity": 84},
      {"smiles": "CC(C)(C)n1nc(Cc2cccc3ccccc23)c2c(N)ncnc21", "residual activity": 56},
      {"smiles": "O=C(NC(NC(=S)Nc1ccc(F)c([N+](=O)[O-])c1)C(Cl)(Cl)Cl)C(c1ccccc1)c1ccccc1", "note": "(stereo not drawn)", "residual activity": 98},
      {"smiles": "Nc1ncnc2c1cnn2-c1ccccc1", "residual activity": 94},
      {"smiles": "O=C1NC(=O)C(c2c[nH]c3ccccc23)=C1c1c[nH]c2ccccc12", "residual activity": 20},
      {"smiles": "O=C1NC(=O)c2c1c1c3ccccc3[nH]c1n1cncc21", "residual activity": 76},
      {"smiles": "CCCCc1c(-c2ccc(OC)cc2)[nH]c2nccnc12", "residual activity": 92},
      {"smiles": "COc1cc2c(cc1OC)-c1n[nH]c(Nc3cccc(F)c3)c1C2", "residual activity": 80},
      {"smiles": "Nc1ncnc2c1c(-c1ccc(Oc3ccccc3)cc1)cn2C1CCCC1", "residual activity": 69},
      {"smiles": "O=C1Nc2ccccc2/C1=C\\c1c(Cl)[nH]c2ccccc12", "residual activity": 87},
      {"smiles": "O=c1cc(N2CCOCC2)oc2c1ccc1ccccc12", "residual activity": 87},
      {"smiles": "CCCC(=O)Oc1ccc2[nH]c(C(=O)c3cc4ccccc4[nH]3)cc2c1", "residual activity": 82},
      {"smiles": "O=C1NC(=O)C(c2cn(CCCn3ccnc3)c3ccccc23)=C1Nc1ccccc1", "residual activity": 22},
      {"smiles": "CCN(CC)CCNC(=O)c1c(C)[nH]c(/C=C2\\C(=O)Nc3ccc(Cl)cc32)c1C", "residual activity": 9},
      {"smiles": "O=C(c1cc2cc(O)ccc2[nH]1)c1cc2cc(O)ccc2[nH]1", "residual activity": 54},
      {"smiles": "CN(C)S(=O)(=O)c1ccc2c(c1)/C(=C/c1cc3c([nH]1)CCCC3)C(=O)N2", "residual activity": 78},
      {"smiles": "Oc1cccc(-c2nc(N3CCOCC3)c3oc4ncccc4c3n2)c1", "residual activity": 94},
      {"smiles": "O=C(CCCc1ccc(-c2ccccc2F)cc1)Nc1ccc(O)cc1", "residual activity": 86},
      {"smiles": "NC(=O)Nc1sc(-c2ccc(F)cc2)cc1C(N)=O", "residual activity": 19},
      {"smiles": "Cc1cc(C)c(/C=C2\\C(=O)Nc3ccccc32)[nH]1", "residual activity": 60},
      {"smiles": "O=C(c1ccccc1)c1ccc(N2CCOCC2)cc1O", "residual activity": 95},
      {"smiles": "O=C(O)/C=C/c1cc(Br)c(Br)c(Br)c1Br", "residual activity": 95},
      {"smiles": "O=C(Nc1nc2ccccc2n1CCN1CCOCC1)c1cccc([N+](=O)[O-])c1", "residual activity": 79},
      {"smiles": "CCCCc1c(-c2ccc(O)cc2)[nH]c2nccnc12", "residual activity": 87},
      {"smiles": "O=c1cc(N2CCNCC2)oc2c(-c3ccccc3)cccc12", "residual activity": 84},
      {"smiles": "O=C1Nc2ccc(Cl)cc2/C1=C/c1cc(Cl)c(O)c(Cl)c1", "residual activity": 79},
      {"smiles": "CC(C)[C@H](CO)Nc1nc(Nc2cc(N)cc(Cl)c2)c2ncn(C(C)C)c2n1", "residual activity": 10},
      {"smiles": "O=C1C(Cl)=C(N2C(=O)CCC2=O)C(=O)c2ccccc21", "residual activity": 90},
      {"smiles": "Cn1c2ccccc2c2c3c(c4c5ccccc5n(CCC#N)c4c21)CNC3=O", "residual activity": 34},
      {"smiles": "CC(C)c1nn(-c2c(Cl)cccc2Cl)c2nc(Cc3ccc(OCCO)cc3)[nH]c(=O)c12", "residual activity": 80},
      {"smiles": "Nc1nc(Nc2ccc(S(N)(=O)=O)cc2)nn1C(=O)c1c(F)cccc1F", "residual activity": 6}
    ]},
    {"target": "Glycogen synthase kinase-3 alpha (Homo sapiens) (UniProt P49840)", "sequence (P49840 2-483 limits assumed)": "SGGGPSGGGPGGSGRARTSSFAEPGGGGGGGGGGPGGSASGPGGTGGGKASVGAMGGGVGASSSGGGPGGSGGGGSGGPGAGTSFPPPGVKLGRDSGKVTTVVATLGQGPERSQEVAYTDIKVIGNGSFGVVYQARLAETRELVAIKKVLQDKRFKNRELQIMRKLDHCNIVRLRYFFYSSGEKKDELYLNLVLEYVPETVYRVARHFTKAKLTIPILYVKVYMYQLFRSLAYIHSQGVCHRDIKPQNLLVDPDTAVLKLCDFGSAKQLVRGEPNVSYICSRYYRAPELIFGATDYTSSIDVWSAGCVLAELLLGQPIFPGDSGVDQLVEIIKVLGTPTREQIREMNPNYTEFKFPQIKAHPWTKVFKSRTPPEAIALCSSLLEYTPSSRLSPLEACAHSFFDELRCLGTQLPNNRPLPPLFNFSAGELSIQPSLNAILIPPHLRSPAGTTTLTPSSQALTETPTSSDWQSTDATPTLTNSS", "conditions": "at 1 µM", "units": {"residual activity": "%"}, "values": [
      {"smiles": "COc1ccc2c(c1)c(C1=C(c3c[nH]c4ccccc34)C(=O)NC1=O)cn2CCCN(C)C", "residual activity": 15},
      {"smiles": "COc1cc2nccc(Oc3ccc(NC(=S)NC(=O)c4ccccc4C)cc3)c2cc1OC", "residual activity": 120},
      {"smiles": "CC(C)(C)n1nc(Cc2cccc3ccccc23)c2c(N)ncnc21", "residual activity": 116},
      {"smiles": "O=C1NC(=O)C(c2c[nH]c3ccccc23)=C1c1c[nH]c2ccccc12", "residual activity": 19},
      {"smiles": "O=C1NC(=O)c2c1c1c3ccccc3[nH]c1n1cncc21", "residual activity": 7},
      {"smiles": "CCCCc1c(-c2ccc(OC)cc2)[nH]c2nccnc12", "residual activity": 46},
      {"smiles": "COc1cc2c(cc1OC)-c1n[nH]c(Nc3cccc(F)c3)c1C2", "residual activity": 115},
      {"smiles": "Nc1ncnc2c1c(-c1ccc(Oc3ccccc3)cc1)cn2C1CCCC1", "residual activity": 104},
      {"smiles": "O=C1NC(=O)C(c2cn(CCCn3ccnc3)c3ccccc23)=C1Nc1ccccc1", "residual activity": 14},
      {"smiles": "CN(C)S(=O)(=O)c1ccc2c(c1)/C(=C/c1cc3c([nH]1)CCCC3)C(=O)N2", "residual activity": 97},
      {"smiles": "NC(=O)Nc1sc(-c2ccc(F)cc2)cc1C(N)=O", "residual activity": 64},
      {"smiles": "Cc1cc(C)c(/C=C2\\C(=O)Nc3ccccc32)[nH]1", "residual activity": 106},
      {"smiles": "O=C(c1ccccc1)c1ccc(N2CCOCC2)cc1O", "residual activity": 91},
      {"smiles": "O=C(O)/C=C/c1cc(Br)c(Br)c(Br)c1Br", "residual activity": 93},
      {"smiles": "O=C(Nc1nc2ccccc2n1CCN1CCOCC1)c1cccc([N+](=O)[O-])c1", "residual activity": 113},
      {"smiles": "CCCCc1c(-c2ccc(O)cc2)[nH]c2nccnc12", "residual activity": 62},
      {"smiles": "O=C1Nc2ccc(Cl)cc2/C1=C/c1cc(Cl)c(O)c(Cl)c1", "residual activity": 75},
      {"smiles": "CC(C)[C@H](CO)Nc1nc(Nc2cc(N)cc(Cl)c2)c2ncn(C(C)C)c2n1", "residual activity": 80},
      {"smiles": "Cn1c2ccccc2c2c3c(c4c5ccccc5n(CCC#N)c4c21)CNC3=O", "residual activity": 20},
      {"smiles": "CC(C)c1nn(-c2c(Cl)cccc2Cl)c2nc(Cc3ccc(OCCO)cc3)[nH]c(=O)c12", "residual activity": 66},
      {"smiles": "Nc1nc(Nc2ccc(S(N)(=O)=O)cc2)nn1C(=O)c1c(F)cccc1F", "residual activity": 11}
    ]}
  ]
}
